Details in all cases: mRNA level, 48 h; actives raise or lower the signal
Read-out in test [1]: Caspase-3 (Homo sapiens) (UniProt P42574)
Description: LTEA_HepaRG_CASP3: Life Technologies and Expression Analysis (LTEA) Assay for cysteine-aspartic acid protease (CASP3) using HepaRG (AID 2283477). In a few lines: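 Transcript-level assay: CASP3 mRNA in human HepaRG after 48 h treatment, eight half-log concentrations from 100 uM in 0.5% DMSO, quantified by qRT-PCR.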

Read-out in test [2]: Cytochrome P450 (CYP24A1), CYP24A1 (gene 1591)
Nature of the test: LTEA_HepaRG_CYP24A1: Life Technologies and Expression Analysis (LTEA) Assay for Cytochrome P450 (CYP24A1) using HepaRG (AID 2283478). In outline: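 Gene expression of CYP24A1 by TaqMan qRT-PCR in HepaRG after 48 h treatment, highest concentration 100 uM; activity fitted in both directions relative to DMSO vehicle.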

Read-out in test [3]: Cytochrome P450 (CYP1A2), CYP1A2 (gene 1544)
Description: LTEA_HepaRG_CYP1A2: Life Technologies and Expression Analysis (LTEA) Assay for Cytochrome P450 (CYP1A2) using HepaRG (AID 2283479). In a few lines: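 In duplicate wells, HepaRG cultures maintained in 0.5% DMSO were treated 48 h across an 8-point, half-log series topping at 100 uM; phenobarbital (1 mM) served as induction control. Expression was read by qRT-PCR.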

Read-out in test [4]: cysteine-aspartic acid protease (CASP8), CASP8 (gene 841)
Description: LTEA_HepaRG_CASP8: Life Technologies and Expression Analysis (LTEA) Assay for cysteine-aspartic acid protease (CASP8) using HepaRG (AID 2283480). In a few lines:
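Differentiated HepaRG cells in serum-free induction medium, 48 h exposure, eight-point half-log series from 100 uM in 0.5% DMSO, duplicates. CASP8 mRNA by qRT-PCR, normalized to ACTB, GAPDH, POLR2A; bidirectional fit versus DMSO.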

Read-out in test [5]: Cytochrome P450 (CYP2B6), CYP2B6 (gene 1555)
Description: LTEA_HepaRG_CYP2B6: Life Technologies and Expression Analysis (LTEA) Assay for Cytochrome P450 (CYP2B6) using HepaRG (AID 2283481). In outline: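 Human HepaRG, 48 h dosing, 0.5% DMSO vehicle, top dose 100 uM. CYP2B6 transcript by qRT-PCR, housekeeping-normalized, bidirectional curve fit.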

Read-out in test [6]: Cytochrome P450 2C19 (Homo sapiens) (UniProt P33261)
Nature of the test: LTEA_HepaRG_CYP2C19: Life Technologies and Expression Analysis (LTEA) Assay for CYP2C19 using HepaRG (AID 2283482). In outline:
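Endpoint: CYP2C19 mRNA change, bidirectional fit vs 0.5% DMSO. Cells: HepaRG, 48 h exposure, eight-point series topping at 100 uM. Quantitation: qRT-PCR normalized to ACTB, GAPDH, POLR2A.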

Read-out in test [7]: CYP2C8 (gene 1558)
Description: LTEA_HepaRG_CYP2C8: Life Technologies and Expression Analysis (LTEA) Assay for CYP2C8 using HepaRG (AID 2283483). In outline:
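Differentiated HepaRG cells in serum-free induction medium exposed 48 h in duplicate to 8 half-log concentrations from 100 uM in 0.5% DMSO. CYP2C8 mRNA by qRT-PCR normalized to ACTB, GAPDH, POLR2A; bidirectional fit versus DMSO.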

Read-out in test [8]: CYP2C9 (gene 1559)
Description: LTEA_HepaRG_CYP2C9: Life Technologies and Expression Analysis (LTEA) Assay for CYP2C9 using HepaRG (AID 2283484). In a few lines:
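Differentiated human HepaRG cells in serum-free induction medium were exposed 48 h to chemicals in 8-point half-log series from 100 uM (0.5% DMSO), in duplicate. CYP2C9 mRNA was measured by qRT-PCR, normalized to ACTB/GAPDH/POLR2A, with bidirectional fitting versus DMSO.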

Read-out in test [9]: CYP2E1 (gene 1571)
Description: LTEA_HepaRG_CYP2E1: Life Technologies and Expression Analysis (LTEA) Assay for CYP2E1 using HepaRG (AID 2283485). In a few lines: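 Differentiated HepaRG cells were treated in duplicate for 48 h with chemicals in 0.5% DMSO, from 100 uM downward in half-log dilutions. RNA was then analysed by qRT-PCR for CYP2E1 induction or loss.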

Read-out in test [10]: CYP4A11 (gene 1579)
Nature of the test: LTEA_HepaRG_CYP4A11: Life Technologies and Expression Analysis (LTEA) Assay for CYP4A11 using HepaRG (AID 2283486). In a few lines:
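Human hepatic HepaRG cultures receive duplicate 48 h exposures across a concentration-response series topping at 100 uM. Expression changes in CYP4A11 are measured by qRT-PCR relative to DMSO controls.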

Read-out in test [11]: Cytochrome P450 3A4 (Homo sapiens) (UniProt P08684)
Description: LTEA_HepaRG_CYP3A4: Life Technologies and Expression Analysis (LTEA) Assay for CYP3A4 using HepaRG (AID 2283487). In outline: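 HepaRG, 48 h exposure, 8-pt CRC from 100 uM (half-log), 0.5% DMSO, duplicates; serum-free induction medium. Readout: CYP3A4 mRNA, qRT-PCR, ACTB/GAPDH/POLR2A normalization. Bidirectional fit vs DMSO.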

Read-out in test [12]: DNA damage-inducible transcript 3 (DDIT3), DDIT3 (gene 1649)
Nature of the test: LTEA_HepaRG_DDIT3: Life Technologies and Expression Analysis (LTEA) Assay for DNA damage-inducible transcript 3 (DDIT3) using HepaRG (AID 2283488). In outline: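 Changes in DDIT3 transcript, in either direction relative to 0.5% DMSO vehicle, were quantified by TaqMan qRT-PCR after 48 h chemical exposure of HepaRG cells at 8 concentrations, maximum 100 uM.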

Read-out in test [13]: Pro-epidermal growth factor (Homo sapiens) (UniProt P01133)
Nature of the test: LTEA_HepaRG_EGF: Life Technologies and Expression Analysis (LTEA) Assay for Epidermal growth factor (EGF) using HepaRG (AID 2283489). In a few lines: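 Concentration-response mRNA assay: HepaRG cells dosed 48 h (max 100 uM, 0.5% DMSO), EGF measured by qRT-PCR and normalized to ACTB/GAPDH/POLR2A.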

Read-out in test [14]: Early growth response protein 1 (EGR1) transcription factor, EGR1 (gene 1958)
Description: LTEA_HepaRG_EGR1: Life Technologies and Expression Analysis (LTEA) Assay for Early growth response protein 1 (EGR1) transcription factor using HepaRG (AID 2283490). In outline:
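Differentiated HepaRG cells in serum-free induction medium exposed 48 hours, duplicate, to 8 half-log concentrations up to 100 uM in 0.5% DMSO. EGR1 mRNA measured by TaqMan qRT-PCR, normalized to ACTB, GAPDH, POLR2A; bidirectional fit versus DMSO.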

Read-out in test [15]: Ezrin (EZR), EZR (gene 7430)
Nature of the test: LTEA_HepaRG_EZR: Life Technologies and Expression Analysis (LTEA) Assay for Ezrin (EZR) using HepaRG (AID 2283491). In outline: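 Read-out is EZR transcript level by qRT-PCR, normalized to three housekeeping genes and fitted bidirectionally against the DMSO control. Human HepaRG cells received test chemicals for 48 h at eight half-log concentrations up to 100 uM in 0.5% DMSO.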

Read-out in test [16]: Cytochrome P450 3A7 (Homo sapiens) (UniProt P24462)
Description: LTEA_HepaRG_CYP3A7: Life Technologies and Expression Analysis (LTEA) Assay for CYP3A7 using HepaRG (AID 2283492). In a few lines:
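qRT-PCR of CYP3A7 in HepaRG lysates after 48 h treatment; concentration-response (8 points, max 100 uM) analysed bidirectionally relative to 0.5% DMSO controls.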

Read-out in test [17]: CYP3A5 (gene 1577)
Nature of the test: LTEA_HepaRG_CYP3A5: Life Technologies and Expression Analysis (LTEA) Assay for CYP3A5 using HepaRG (AID 2283493). In outline:
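mRNA induction or loss of CYP3A5 assessed in HepaRG after 48 h dosing, 100 uM top concentration, duplicate wells; TaqMan qRT-PCR with ACTB, GAPDH, POLR2A normalization; 0.5% DMSO as negative control.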

Read-out in test [18]: Fatty Acid-Binding Protein 1 (FABP1), FABP1 (gene 2168)
Description: LTEA_HepaRG_FABP1: Life Technologies and Expression Analysis (LTEA) Assay for Fatty Acid-Binding Protein 1 (FABP1) using HepaRG (AID 2283494). In a few lines: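 Differentiated human HepaRG cells exposed 48 h in serum-free induction medium to eight half-log concentrations up to 100 uM (0.5% DMSO), duplicate. FABP1 mRNA by qRT-PCR, normalised to ACTB, GAPDH, POLR2A; bidirectional fitting against DMSO.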

Read-out in test [19]: Cytochrome P450 4A22 (Homo sapiens) (UniProt Q5TCH4)
Description: LTEA_HepaRG_CYP4A22: Life Technologies and Expression Analysis (LTEA) Assay for Cytochrome P450 4A22 (CYP4A22) using HepaRG (AID 2283495). In outline:
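Concentration-response (8 points, max 100 uM, 0.5% DMSO) in human HepaRG liver cells after 48 h exposure. CYP4A22 mRNA by TaqMan qRT-PCR with housekeeping-gene normalization.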

Read-out in test [20]: Cytochrome P450 7A1 (Homo sapiens) (UniProt P22680)
Description: LTEA_HepaRG_CYP7A1: Life Technologies and Expression Analysis (LTEA) Assay for Cytochrome P450 7A1 (CYP7A1) using HepaRG (AID 2283496). In outline: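 Gene expression endpoint in human HepaRG liver cells treated for 48 h with test chemicals (up to 100 uM, 0.5% DMSO). Values come from bidirectional concentration-response fitting versus DMSO.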

Calls of active or inactive are those of the source. How the source made its calls: active means hit-call score of the fitted dose curve at least 0.9, where 1 is the maximum; inactive means score below 0.9.

For orientation: AC50 means the concentration giving half of the maximal activity seen.

Cytochrome P450 3A4 (Homo sapiens), sequence (P08684 whole entry, looked up): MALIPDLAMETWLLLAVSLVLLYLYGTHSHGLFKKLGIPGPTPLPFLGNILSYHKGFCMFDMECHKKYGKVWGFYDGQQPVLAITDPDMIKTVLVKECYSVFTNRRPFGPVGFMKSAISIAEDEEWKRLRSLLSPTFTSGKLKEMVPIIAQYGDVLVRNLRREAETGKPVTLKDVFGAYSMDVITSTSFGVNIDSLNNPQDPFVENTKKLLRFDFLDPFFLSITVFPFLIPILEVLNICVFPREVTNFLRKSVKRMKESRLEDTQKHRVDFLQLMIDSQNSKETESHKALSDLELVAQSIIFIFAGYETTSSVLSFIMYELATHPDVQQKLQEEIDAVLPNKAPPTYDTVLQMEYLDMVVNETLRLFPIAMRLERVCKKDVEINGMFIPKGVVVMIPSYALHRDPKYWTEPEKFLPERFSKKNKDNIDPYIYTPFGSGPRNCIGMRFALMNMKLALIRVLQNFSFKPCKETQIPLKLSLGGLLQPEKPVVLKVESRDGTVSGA
Cytochrome P450 2C19 (Homo sapiens), sequence (P33261 whole entry, looked up): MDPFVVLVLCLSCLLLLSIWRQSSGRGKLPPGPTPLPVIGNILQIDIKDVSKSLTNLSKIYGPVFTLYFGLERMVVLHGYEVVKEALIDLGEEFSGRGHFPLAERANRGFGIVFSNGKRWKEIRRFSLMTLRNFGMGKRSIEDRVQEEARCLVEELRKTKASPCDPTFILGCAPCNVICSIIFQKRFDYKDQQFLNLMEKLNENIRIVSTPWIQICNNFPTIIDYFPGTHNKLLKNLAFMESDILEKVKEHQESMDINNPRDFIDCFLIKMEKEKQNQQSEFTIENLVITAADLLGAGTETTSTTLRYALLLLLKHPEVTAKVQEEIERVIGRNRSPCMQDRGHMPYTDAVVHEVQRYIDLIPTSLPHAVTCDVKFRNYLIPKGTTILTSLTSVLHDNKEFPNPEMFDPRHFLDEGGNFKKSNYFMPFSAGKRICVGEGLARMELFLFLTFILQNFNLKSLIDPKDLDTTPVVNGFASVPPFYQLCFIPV
Caspase-3 (Homo sapiens), sequence (P42574 whole entry, looked up): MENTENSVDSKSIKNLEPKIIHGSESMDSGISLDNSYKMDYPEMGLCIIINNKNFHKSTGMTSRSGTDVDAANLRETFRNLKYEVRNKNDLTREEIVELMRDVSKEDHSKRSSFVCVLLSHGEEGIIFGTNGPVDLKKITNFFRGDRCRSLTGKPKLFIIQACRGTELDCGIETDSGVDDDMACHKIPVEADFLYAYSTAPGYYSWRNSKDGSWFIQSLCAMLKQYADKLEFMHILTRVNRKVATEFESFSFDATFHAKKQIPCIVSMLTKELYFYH
Cytochrome P450 3A7 (Homo sapiens), sequence (P24462 whole entry, looked up): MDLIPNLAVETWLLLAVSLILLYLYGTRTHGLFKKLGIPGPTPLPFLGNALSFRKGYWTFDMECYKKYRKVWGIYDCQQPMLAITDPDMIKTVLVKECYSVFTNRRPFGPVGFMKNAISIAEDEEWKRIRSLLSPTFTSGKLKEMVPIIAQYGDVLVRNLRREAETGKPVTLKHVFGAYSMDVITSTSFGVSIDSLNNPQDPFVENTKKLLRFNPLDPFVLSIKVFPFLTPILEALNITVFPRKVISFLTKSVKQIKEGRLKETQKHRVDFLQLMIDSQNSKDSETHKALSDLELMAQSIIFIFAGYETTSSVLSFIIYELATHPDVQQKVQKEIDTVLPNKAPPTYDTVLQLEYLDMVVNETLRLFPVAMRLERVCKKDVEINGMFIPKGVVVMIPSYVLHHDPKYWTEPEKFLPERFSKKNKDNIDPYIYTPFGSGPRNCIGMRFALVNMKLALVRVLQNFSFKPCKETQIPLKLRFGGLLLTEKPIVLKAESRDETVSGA

As to `Cc1ccc(C(C)C)c(O)c1`, the compound was called inactive in test [1], in [2], in [3], in [4], in [5] and in test [6]. In addition, the compound was called inactive in test [7], in [8], in test [9], in test [10], in test [11] and in test [12]. For the same compound, the compound was called inactive in test [13], in test [14], in test [15], in test [16], in test [17] and in test [18]. Besides, the compound was called inactive in [19] and in [20].
For the compound `CCCCCCCC=O`, the compound was classed as inactive in test [1], in [2], in [4], in test [5], in test [6] and in test [7]. Also, the result in [8], in test [9], in test [10], in test [11], in test [13] and in test [14] was inactive. Further, the compound was called inactive in test [15], in [16], in test [17], in test [18], in test [19] and in test [20]. The results for the half-maximal activity concentration (AC50) in [3] and in test [12] were 50 µM (active) and 9.92 µM (active), respectively.
With `CCCc1cc(=O)[nH]c(=S)[nH]1`, the compound was classed as inactive in [1], in [2], in [4], in [5], in test [6] and in test [7]. For the same compound, the compound was called inactive in test [8], in [9], in test [10], in [11], in test [12] and in test [13]. Also, the call in test [14], in [15], in test [16], in [17], in test [18] and in [19] was inactive. For the same compound, the compound was called inactive in test [20]. The AC50 in test [3] is 23.7 µM (active).
As for `C=CCc1ccc(O)c(OC)c1`, the outcome in test [1], in test [2], in test [3], in [4], in [5] and in [6] was inactive. Moreover, the compound was classed as inactive in test [7], in [8], in test [9], in test [10], in test [11] and in [12]. The call in test [13], in test [14], in test [15], in test [16], in test [17] and in [18] was inactive. Also, the result in [19] and in test [20] was inactive.
As for `CCCCCCCCCCO`, the compound was classed as inactive in [1], in [2], in test [3], in test [4], in [5] and in test [6]. For the same compound, the result in test [7], in test [8], in test [9], in test [10], in test [11] and in test [12] was inactive. The result in test [13], in test [14], in [15], in test [16], in test [17] and in test [18] was inactive. The outcome in test [19] and in test [20] was inactive.
As to `CC1(C)NC(=O)NC1=O`, the result in [1], in test [2], in [3], in test [4], in test [5] and in test [6] was inactive. Further, the result in test [7], in test [8], in test [9], in test [10], in [11] and in test [12] was inactive. In addition, the outcome in test [13], in test [14], in test [16], in test [17], in test [18] and in [19] was inactive. Moreover, the compound was classed as inactive in [20].

The values above are taken from PubChem BioAssay (EPA / NIEHS).
